{"source": "PubChem BioAssay (NCATS)", "note": "“And” between values parts separate entries of the source, which are not always exact repeats. Equal values may be shown once. The source made the active and inactive calls. Unless noted, calls follow the shape of the full dose curve."}
{"molecular_target": "Estrogen receptor (Homo sapiens) (UniProt P03372)", "sequence (P03372 whole entry, looked up)": "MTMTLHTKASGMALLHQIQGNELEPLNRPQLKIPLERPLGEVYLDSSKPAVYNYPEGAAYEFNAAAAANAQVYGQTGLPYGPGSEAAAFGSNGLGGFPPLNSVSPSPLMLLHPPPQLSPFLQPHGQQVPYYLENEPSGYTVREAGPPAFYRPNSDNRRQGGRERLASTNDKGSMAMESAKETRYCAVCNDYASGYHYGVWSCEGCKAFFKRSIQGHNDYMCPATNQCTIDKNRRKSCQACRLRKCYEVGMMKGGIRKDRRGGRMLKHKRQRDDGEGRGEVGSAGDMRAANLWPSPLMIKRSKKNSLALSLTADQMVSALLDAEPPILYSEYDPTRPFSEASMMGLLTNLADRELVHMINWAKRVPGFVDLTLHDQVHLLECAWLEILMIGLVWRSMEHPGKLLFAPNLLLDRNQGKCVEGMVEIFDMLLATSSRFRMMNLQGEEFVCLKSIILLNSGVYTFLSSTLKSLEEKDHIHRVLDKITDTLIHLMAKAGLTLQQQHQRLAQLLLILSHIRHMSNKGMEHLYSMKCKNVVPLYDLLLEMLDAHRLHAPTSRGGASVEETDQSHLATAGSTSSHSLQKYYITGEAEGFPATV", "experiment": "qHTS assay for small molecule antagonists of estrogen receptor alpha signaling (AID 588513; active = well fitted curve in the direction sought with a large enough effect in the signal ratio, with a control signal flat, not every such curve was filed as active; inconclusive = small, poorly fitted or top-dose-only effect, or effect the other way, or a change in a side signal; inactive = no such curve, though single readings can be large or run the other way; the % refers to the signal ratio; also: potency is read from the fitted curve at half-maximal effect)", "details": "ER-alpha-UAS-bla HEK293, beta-lactamase ratio, antagonist mode; series mostly up to 76.9 µM", "method_in_brief": "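Antagonist mode: inhibition of 0.5 nM 17-beta-estradiol-driven beta-lactamase reporter in HEK 293 ER-alpha-UAS-bla cells, 18 h at 37C, CCF4 readout after 2 h at RT. Normalised to estradiol and DMSO; titration fitted to Hill.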"}
{"smiles": "CN(C)c1ccc(C2(c3ccc(N(C)C)cc3)OC(=O)c3cc(N(C)C)ccc32)cc1", "Potency": "inactive"}
{"smiles": "CO[C@H]1/C=C/O[C@@]2(C)Oc3c(C)c(O)c4c(O)c(c5c(c4c3C2=O)NC2(CCN(CC(C)C)CC2)N=5)=NC(=O)/C(C)=C\\C=C\\[C@H](C)[C@H](O)[C@@H](C)[C@@H](O)[C@@H](C)[C@H](OC(C)=O)[C@@H]1C", "Potency": "inactive"}
{"smiles": "Cc1cc(O)c(C(C)(C)C)cc1Sc1cc(C(C)(C)C)c(O)cc1C", "Potency": "12.6 µM [inconclusive] (active)"}
{"smiles": "O=C1OC2(c3cc(Br)c(O)c(Br)c3Oc3c2cc(Br)c(O)c3Br)c2c(Cl)c(Cl)c(Cl)c(Cl)c21", "Potency": "inactive"}
{"smiles": "ClC1=C(Cl)C(Cl)(Cl)C(Cl)=C1Cl", "Potency": "inactive"}
{"smiles": "C=CC(=O)OCCOCCOC(=O)C=C", "Potency": "35.5 µM [inconclusive] (active)"}
{"smiles": "CCC(C)Nc1ccc(NC(C)CC)cc1", "note": "(stereo unspecified)", "Potency": "6.31 µM [inconclusive] (active)"}
{"smiles": "c1ccc2c(c1)ccc1cc3c(ccc4ccccc43)cc12", "Potency": "inactive"}
{"molecular_target": "Estrogen receptor (Homo sapiens) (UniProt P03372)", "experiment": "qHTS assay for small molecule agonists of estrogen receptor alpha signaling (AID 588514);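 also: 0% = vehicle only and 100% = reference agonist; nearly all actives have a fitted effect of over 70% in size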", "details": "ER-alpha-UAS-bla HEK293, beta-lactamase ratio, 18 h, percent of full estradiol response, vehicle zero; series mostly up to 76.8 µM", "method_in_brief": "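Reporter-gene assay. […] controls beta-lactamase in HEK 293 GripTite cells; after 18 hrs with compound, CCF4 substrate is added for 2 hrs and fluorescence is read.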"}
{"smiles": "CO[C@H]1/C=C/O[C@@]2(C)Oc3c(C)c(O)c4c(O)c(c5c(c4c3C2=O)NC2(CCN(CC(C)C)CC2)N=5)=NC(=O)/C(C)=C\\C=C\\[C@H](C)[C@H](O)[C@@H](C)[C@@H](O)[C@@H](C)[C@H](OC(C)=O)[C@@H]1C", "outcome": "inactive"}
{"smiles": "Cc1cc(O)c(C(C)(C)C)cc1Sc1cc(C(C)(C)C)c(O)cc1C", "outcome": "inactive"}
{"smiles": "O=C1OC2(c3cc(Br)c(O)c(Br)c3Oc3c2cc(Br)c(O)c3Br)c2c(Cl)c(Cl)c(Cl)c(Cl)c21", "outcome": "inactive"}
{"smiles": "c1cc(OCC2CO2)cc(OCC2CO2)c1", "note": "(stereo unspecified)", "outcome": "inactive"}
{"smiles": "ClC1=C(Cl)C(Cl)(Cl)C(Cl)=C1Cl", "outcome": "inactive"}
{"molecular_target": "Bile acid receptor (Homo sapiens) (UniProt Q96RI1)", "sequence (Q96RI1 whole entry, looked up)": "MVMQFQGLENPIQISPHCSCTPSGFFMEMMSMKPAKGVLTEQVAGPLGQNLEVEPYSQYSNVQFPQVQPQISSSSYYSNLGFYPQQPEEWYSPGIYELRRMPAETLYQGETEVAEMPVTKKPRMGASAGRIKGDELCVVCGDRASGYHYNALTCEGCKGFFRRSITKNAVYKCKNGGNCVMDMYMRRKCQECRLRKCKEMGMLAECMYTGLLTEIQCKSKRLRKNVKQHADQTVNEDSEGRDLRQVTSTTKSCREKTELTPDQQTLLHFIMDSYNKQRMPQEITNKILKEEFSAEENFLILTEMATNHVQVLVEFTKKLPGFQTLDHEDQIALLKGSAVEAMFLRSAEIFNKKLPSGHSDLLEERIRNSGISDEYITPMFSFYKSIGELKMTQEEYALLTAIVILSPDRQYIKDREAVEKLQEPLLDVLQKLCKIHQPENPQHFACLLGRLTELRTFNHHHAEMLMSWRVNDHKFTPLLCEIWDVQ", "experiment": "qHTS assay for small molecule antagonists of farnesoid X receptor signaling (AID 588526); also: potency is read from the fitted curve at half-maximal effect", "details": "HEK293T FXR-UAS-bla, beta-lactamase ratio, antagonist mode; series mostly up to 76.7 µM", "method_in_brief": "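Beta-lactamase reporter antagonist mode: HEK293T FXR-UAS-bla cells, titrated compound, CDCA stimulation, 16 h 37 C, CCF4 dye 2 h RT. Data normalized to CDCA 50 uM and DMSO; Hill-fit IC50.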"}
{"smiles": "Cc1cc(Nc2ccc(O)cc2)ccc1N", "Potency": "inactive"}
{"smiles": "CO[C@H]1/C=C/O[C@@]2(C)Oc3c(C)c(O)c4c(O)c(c5c(c4c3C2=O)NC2(CCN(CC(C)C)CC2)N=5)=NC(=O)/C(C)=C\\C=C\\[C@H](C)[C@H](O)[C@@H](C)[C@@H](O)[C@@H](C)[C@H](OC(C)=O)[C@@H]1C", "Potency": "inactive"}
{"smiles": "Cc1cc(O)c(C(C)(C)C)cc1Sc1cc(C(C)(C)C)c(O)cc1C", "Potency": "22.4 µM (active)"}
{"smiles": "C=C(C)c1ccccc1", "Potency": "inactive"}
{"smiles": "Cc1ccc(S(=O)(=O)Oc2ccc(N=Nc3ccc(-c4ccc(N=Nc5c(O)ccc6cc(S(=O)(=O)O)cc(S(=O)(=O)O)c56)c(C)c4)cc3C)cc2)cc1", "Potency": "inactive"}
{"smiles": "O=C=Nc1ccc(Cc2ccc(N=C=O)cc2)cc1", "Potency": "inactive"}
{"smiles": "c1ccc2c(c1)ccc1cc3c(ccc4ccccc43)cc12", "Potency": "inactive"}
{"molecular_target": "Glucocorticoid receptor (Homo sapiens) (UniProt P04150)", "sequence (P04150 whole entry, looked up)": "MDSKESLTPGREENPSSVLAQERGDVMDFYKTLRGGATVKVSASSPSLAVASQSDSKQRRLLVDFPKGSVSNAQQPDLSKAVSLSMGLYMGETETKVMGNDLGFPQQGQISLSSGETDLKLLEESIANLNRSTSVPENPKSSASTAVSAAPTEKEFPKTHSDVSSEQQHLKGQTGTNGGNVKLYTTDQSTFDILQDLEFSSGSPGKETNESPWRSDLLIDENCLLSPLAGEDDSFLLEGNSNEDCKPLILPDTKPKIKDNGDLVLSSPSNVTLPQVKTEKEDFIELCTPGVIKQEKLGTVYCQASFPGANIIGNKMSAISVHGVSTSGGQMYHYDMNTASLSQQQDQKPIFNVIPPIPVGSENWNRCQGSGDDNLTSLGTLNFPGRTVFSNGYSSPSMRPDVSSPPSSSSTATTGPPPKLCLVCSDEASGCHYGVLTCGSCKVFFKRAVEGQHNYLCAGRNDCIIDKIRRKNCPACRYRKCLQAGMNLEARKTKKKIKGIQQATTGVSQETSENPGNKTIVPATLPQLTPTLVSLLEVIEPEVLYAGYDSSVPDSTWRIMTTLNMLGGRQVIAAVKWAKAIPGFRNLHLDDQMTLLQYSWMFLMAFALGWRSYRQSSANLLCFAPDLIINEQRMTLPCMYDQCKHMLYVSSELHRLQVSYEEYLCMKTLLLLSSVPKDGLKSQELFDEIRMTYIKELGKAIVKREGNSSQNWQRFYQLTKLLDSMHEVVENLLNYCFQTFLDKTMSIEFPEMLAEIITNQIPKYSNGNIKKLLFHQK", "experiment": "qHTS assay for small molecule agonists of glucocorticoid receptor signaling (AID 588532; active = well fitted curve in the direction sought with a large enough effect in the signal ratio, with a control signal flat; inconclusive = small, poorly fitted or top-dose-only effect, or a change in a side signal; inactive = no such curve, though single readings can be large or run the other way; the % refers to the signal ratio;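 also: 100% = dexamethasone at 0.1 µM and 0% = DMSO only wells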)", "details": "HeLa MMTV-bla, beta-lactamase ratio, agonist, 18 h; stronger effect = higher value; percent of dexamethasone control, DMSO zero", "method_in_brief": "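Agonist-mode qHTS: GRE-driven beta-lactamase in HeLa cells exposed 18 h to titrated compounds (up to 92 uM), then CCF4 ratio read after 2 h at RT; Hill-fitted EC50, efficacy relative to 0.1 uM dexamethasone.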"}
{"smiles": "CO[C@H]1/C=C/O[C@@]2(C)Oc3c(C)c(O)c4c(O)c(c5c(c4c3C2=O)NC2(CCN(CC(C)C)CC2)N=5)=NC(=O)/C(C)=C\\C=C\\[C@H](C)[C@H](O)[C@@H](C)[C@@H](O)[C@@H](C)[C@H](OC(C)=O)[C@@H]1C", "activation": "-2.4% (inactive)"}
{"smiles": "Cc1cc(O)c(C(C)(C)C)cc1Sc1cc(C(C)(C)C)c(O)cc1C", "activation": "26% (inactive)"}
{"smiles": "O=C1OC2(c3cc(Br)c(O)c(Br)c3Oc3c2cc(Br)c(O)c3Br)c2c(Cl)c(Cl)c(Cl)c(Cl)c21", "activation": "0.908% (inactive)"}
{"smiles": "c1cc(OCC2CO2)cc(OCC2CO2)c1", "note": "(stereo unspecified)", "activation": "4.18% (inactive) and -8.77% (inactive)"}
{"smiles": "ClC1=C(Cl)C(Cl)(Cl)C(Cl)=C1Cl", "activation": "4.1% (inactive) and -7.79% (inactive)"}
{"smiles": "O=C1OC(O)C(C(Cl)Cl)=C1Cl", "note": "(stereo unspecified)", "activation": "-17.9% (inactive)"}
{"smiles": "CC(=O)Nc1ccc(C(=O)CCl)cc1", "activation": "-4.98% (inactive) and -25.5% (inactive)"}
{"smiles": "CCC(C)Nc1ccc(NC(C)CC)cc1", "note": "(stereo unspecified)", "activation": "1.29% (inactive) and -5.53% (inactive)"}
{"smiles": "O=C=Nc1ccc(Cc2ccc(N=C=O)cc2)cc1", "activation": "5.29% (inactive) and -5.07% (inactive)"}
{"smiles": "CC/C(=C(\\c1ccccc1)c1ccc(OCCN(C)C)cc1)c1ccc(O)cc1", "activation": "5.28% (inactive)"}
{"smiles": "O=Cc1ccc(Cl)c(Cl)c1", "activation": "-2.24% (inactive)"}
{"molecular_target": "Glucocorticoid receptor (Homo sapiens) (UniProt P04150)", "experiment": "qHTS assay for small molecule antagonists of glucocorticoid receptor signaling (AID 588533; active = well fitted inhibition curve with a large enough effect in the signal ratio, with a control signal flat, not every such curve was filed as active; inconclusive = small, poorly fitted or top-dose-only effect, or effect the other way, or a change in a side signal; the % refers to the signal ratio;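 also: cells stimulated with 2 nM dexamethasone as agonist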; also: potency is read from the fitted curve at half-maximal effect)", "details": "HeLa MMTV-bla, GRE beta-lactamase ratio, antagonist mode, 18 h; series mostly up to 76.8 µM", "method_in_brief": "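Antagonist-mode qHTS: compound titrations added to GRE-bla HeLa cells, then dexamethasone 2 nM final; 18 h, 37 C. CCF4 FRET fluorescence normalized to dexamethasone and DMSO; IC50 from Hill fit.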"}
{"smiles": "CO[C@H]1/C=C/O[C@@]2(C)Oc3c(C)c(O)c4c(O)c(c5c(c4c3C2=O)NC2(CCN(CC(C)C)CC2)N=5)=NC(=O)/C(C)=C\\C=C\\[C@H](C)[C@H](O)[C@@H](C)[C@@H](O)[C@@H](C)[C@H](OC(C)=O)[C@@H]1C", "Potency": "inactive"}
{"smiles": "Cc1ccc(S(=O)(=O)Oc2ccc(N=Nc3ccc(-c4ccc(N=Nc5c(O)ccc6cc(S(=O)(=O)O)cc(S(=O)(=O)O)c56)c(C)c4)cc3C)cc2)cc1", "Potency": "inactive"}
{"smiles": "C=CC(=O)OCCOCCOC(=O)C=C", "Potency": "44.7 µM (active)"}
{"smiles": "CC(=O)Nc1ccc(C(=O)CCl)cc1", "Potency": "39.8 µM (active)"}
{"smiles": "CCC(C)Nc1ccc(NC(C)CC)cc1", "note": "(stereo unspecified)", "Potency": "35.5 µM (active)"}
{"smiles": "O=C=Nc1ccc(Cc2ccc(N=C=O)cc2)cc1", "Potency": "inactive"}
{"smiles": "O=Cc1ccc(Cl)c(Cl)c1", "Potency": "inactive"}
{"test_system": "not listed separately", "experiment": "qHTS assay for small molecule antagonists of peroxisome proliferator-activated receptor delta signaling (AID 588535);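 also: cells co-treated with a PPAR-delta agonist as stimulator during compound exposure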", "details": "HEK293T PPARd-UAS-bla, beta-lactamase FRET ratio, 18 h; 460 nm channel", "method_in_brief": "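Cell-based beta-lactamase assay in antagonist mode: 4000 HEK293T PPAR-delta-UAS-bla cells per well, 5 hr preincubation then 18 hr compound incubation at 37 C. IC50 obtained by Hill equation fitting.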"}
{"smiles": "CN(C)c1ccc(C2(c3ccc(N(C)C)cc3)OC(=O)c3cc(N(C)C)ccc32)cc1", "max response": "-30.7%"}
{"smiles": "O=C=Nc1ccc(Cc2ccc(N=C=O)cc2)cc1", "max response": "-20% and 23.7%"}
{"smiles": "O=Cc1ccc(Cl)c(Cl)c1", "max response": "20.6%"}
